The values that follow come from PubChem BioAssay (NCATS).

The target of assay [1] is Lysosomal acid glucosylceramidase (Homo sapiens) (UniProt P04062). In words: Glucocerebrosidase-p2 (AID 348; in the data active means potency below about 10 µM; further: potency means the concentration at half of the fitted maximal effect). The note with it: purified GBA, blue fluorogenic substrate, 40 min. Summed up:
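Compounds titrated from 0.6 nM upwards against 0.2 nM enzyme in pH 5.9 citric acid/KH2PO4, taurocholate, tween-20; blue fluorogenic substrate 80 uM, 40 min room temperature, stopped and read Ex 365/Em 440 for AC50.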

A short description of assay [2]: AP1 Signaling Pathway (AID 357). Further: on the % scale 0 is the no-effect control and ±100 the full control effect. The note with it: ME-180 AP-1-bla reporter, EGF-induced, beta-lactamase ratio, 5 h; at 7.69 µM (top of the series) unless noted. Summed up:
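AP-1-bla ME-180 cells with beta-lactamase reporter under AP-1 response element, stimulated with EC50 EGF; compounds titrated, 5 hours at 37 degrees Celsius. CCF4 read at 460/530 nm ratio; positive and negative modulators judged by AC50.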

Assay [3] concerns the target Cytochrome P450 1A2 (Homo sapiens) (UniProt P05177). Kind of assay: p450-cyp1a2 (AID 410; calls by dose curve; further: potency means the concentration at half of the fitted maximal effect;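 on activity change, negative = inhibition: -100% = full effect of reference inhibitor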). The conditions noted are these: recombinant CYP1A2, luciferin-ME demethylation, luminescence; series mostly up to 57 µM. Summed up:
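Human CYP1A2 (20nM) demethylated Luciferin-ME at its Km (100uM) in 100mM KPO4. After 10 min compound preincubation, NADPH regeneration ran the reaction 60 min at room temperature. Luciferin was read by luminescence, normalized to 57 uM furafylline.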

Assay [4] in a line: NFAT Signaling Pathway (AID 444).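 Further: carbachol stimulus at about its EC50 of 1 µM final; on the % scale 0 is the no-effect control and ±100 the full control effect.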 The note with it: Jurkat NFAT-bla M1, carbachol, beta-lactamase ratio, 5 h; at 7.69 µM (top of the series) unless noted. Summed up: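 Jurkat cells carrying an NFAT-driven β-lactamase reporter and co-transfected muscarinic M1 receptor were treated with compound plus carbachol (1 uM final, an EC50 level) for 5 h at 37 °C. CCF4 loading followed for 1 h at RT; 460/530 nm ratio gave %activity.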

The nature of assay [5]: Stat Signaling Pathway (AID 446).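 Further: ME-180 cervical cancer cells given 40 pM IL-6 alongside compound; SIE-controlled beta-lactamase reporter measured as 460/530 nm FRET emission ratio; on the % scale 0 is the no-effect control and ±100 the full control effect.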 The note with it: ME-180 SIE beta-lactamase reporter, IL-6 stimulated, 5 h; at 7.69 µM (top of the series) unless noted. Summed up:
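IL-6/STAT signaling read in ME-180 cells via an SIE beta-lactamase reporter. Stimulus was 40 pM IL-6 (its AC50) for 5 hrs, so both activation and inhibition register.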

Assay [6] deals with Glucocorticoid receptor (Homo sapiens) (UniProt P04150). Kind of assay: GR-EFC Redistribution (AID 451; calls by dose curve; further: potency means the concentration at half of the fitted maximal effect). The note with it: CHO-K1 GR-EFC translocation, beta-gal luminescence, 2 h. Summed up:
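CHO-K1 cells stably expressing nuclear-localized β-gal enzyme acceptor and GR fused C-terminally to the enzyme donor fragment; ligand-driven nuclear translocation restores β-gal by complementation. Compounds titrated up to 46 uM final, 2 h at 37 °C; luminescence read.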

The target in assay [7] is Mitogen-activated protein kinase 10 (Mus musculus) (UniProt Q61831). In words: JNK3 AlphaScreen Assay (AID 530).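 Further: kinase came from lysate of stimulated human HepG2 cells; signal reports phosphorylation of biotinylated GST-cJun 1-79 at Ser73 with 10 µM ATP; on the % scale 0 is the no-effect control and ±100 the full control effect.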 The note with it: JNK3 lysate, c-Jun phosphorylation; series mostly up to 57.1 µM. Summed up:
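JNK3 came from HepG2 lysates pre-activated with IL-1beta and TNF-alpha and phosphorylated biotinylated GST-cJun (1-79) at 10 uM ATP, pH 7.6, room temperature. Compounds were titrated. AlphaScreen signal used anti-phospho-cJun (Ser73) antibody.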
In general terms: In Alpha technology, singlet oxygen from a donor bead excites a nearby acceptor bead.

The target of assay [8] is 3',5'-cyclic-AMP phosphodiesterase 4B (Homo sapiens) (UniProt Q07343). In words: qHTS Assay for Inhibitors of PDE-IV (AID 607; active means well fitted activation curve with a large enough effect in the main read-out, with a control signal flat, not every such curve was filed as active; further: % of control where 0% means no effect). The conditions noted are these: HEK293 ACTOne CNG channel cells, membrane potential fluorescence; series mostly up to 22.9 µM. Summed up:
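Live HEK293 cells with a modified cyclic nucleotide-gated (CNG) channel report intracellular cAMP via membrane-potential dye fluorescence (ex 535/em 590 nm). Endogenous PDE-IV was targeted. Compounds were tested at up to 22.9 uM final; RO 20-1724 100 uM served as control.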
A general note: qHTS replaces the single test concentration by a dilution series.

Assay [9] is described as follows: qHTS Assay for Identification of Small Molecule Agonists for Hypoxia Response Element Signaling Pathway (AID 914; active means well fitted activation curve with a large enough effect in the signal ratio, with a control signal flat, not every such curve was filed as active; the % refers to the signal ratio; further: % of control where 0% means no effect). The conditions noted are these: ME-180 (cervical carcinoma) HRE-bla reporter, beta-lactamase ratio, CoCl2, 17 h; activation: stronger effect = higher value. Summed up: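 A beta-lactamase reporter under hypoxia response element control in ME-180 cells served as the system. Compound titrations plus EC50 CoCl2 ran 17 h at 37 degrees Celsius; AC50 values were fitted from %Activity.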

Assay [10] is described as follows: qHTS Assay for Lipid Storage Modulators (AID 1519; calls by dose curve). The conditions noted are these: Drosophila S3 cells, BODIPY lipid droplet/cell ratio, laser cytometry, cells loaded with oleic acid; for activity change, negative = inhibition: at 57.5 µM (top of the series). Summed up: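 Cells seeded at 5,000 per well were treated with compounds over a concentration series and loaded with oleic acid (400 uM, as added). Lipid droplet fluorescence (488 nm excitation, 500-530 nm channel) was read by laser-scanning cytometry and normalized to 20 uM Triacsin C.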

Assay [11] can be described thus: Primary qHTS for small molecule stabilizers of the endoplasmic reticulum resident proteome: Secreted ER Calcium Modulated Protein (SERCaMP) assay (AID 1508630; active means well fitted curve in the direction sought with a large enough effect; an effect the other way counts as inactive or inconclusive; further: on the % scale 0 is the no-effect control and ±100 the full control effect). The conditions noted are these: SH-SY5Y GLuc-SERCaMP (Gaussia luciferase released on ER calcium loss) secretion, thapsigargin, luminescence; series mostly up to 38.4 µM. Summed up:
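GLuc-SERCaMP-expressing SH-SY5Y cells, pretreated 16 h with compound, are challenged with thapsigargin to empty ER calcium stores; after 4 h, coelenterazine is added directly to the medium and luminescence is imaged.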

Assay [12] deals with Cytochrome P450 3A4 (Homo sapiens) (UniProt P08684). Kind of assay: qHTS Assay for Activators of Cytochrome P450 3A4 (AID 885; active means well fitted curve in the direction sought with a large enough effect; an effect the other way counts as inactive or inconclusive; further: nearly all actives have a fitted effect of over 65% in size). The note with it: recombinant CYP3A4, Luciferin-PPXE luminescence, 60 min; series mostly up to 57.1 µM. Summed up: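 Quantitative HTS format: compounds preincubated with 20nM human CYP3A4 and Luciferin-PPXE substrate at KM, reaction started by NADPH regeneration, stopped after 60 min, luciferase luminescence read 20 min later.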

Assay [13] has as its target Cytochrome P450 2D6 (Homo sapiens) (UniProt P10635). Kind of assay: qHTS Assay for Inhibitors and Substrates of Cytochrome P450 2D6 (AID 891; active means well fitted curve in the direction sought with a large enough effect; an effect the other way counts as inactive or inconclusive; further: potency means the concentration at half of the fitted maximal effect; nearly all actives have a fitted effect of over 60% in size). The note with it: recombinant CYP2D6, luciferin-ME EGE luminescence; series mostly up to 57.1 µM. Summed up: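 Human CYP2D6 (5 nM) with 30 uM Luciferin-ME EGE (at Km) in 100 mM KPO4, compound preincubated 10 min, then NADPH regeneration system for 60 min at room temperature. Luciferin read by luminescence; normalized to 1.43 uM quinidine.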

[14] abbreviates: measured here: cell count channel max response.
Where [15] appears, read: measured here: lipid channel max response.

The structures appear in SMILES notation. Inconclusive results are not listed. Active and inactive are the calls of the source. Unless noted, the call rests on the fitted dose curve; in most records, active means well fitted curve in either direction with a large enough effect (not every such curve was filed as active); inconclusive means small, poorly fitted or top-dose-only effect, or another doubt; inactive means flat fitted curve, though single readings scatter.

Sequence of Glucocorticoid receptor (Homo sapiens) (P04150 whole entry, looked up, the tested form may be a part): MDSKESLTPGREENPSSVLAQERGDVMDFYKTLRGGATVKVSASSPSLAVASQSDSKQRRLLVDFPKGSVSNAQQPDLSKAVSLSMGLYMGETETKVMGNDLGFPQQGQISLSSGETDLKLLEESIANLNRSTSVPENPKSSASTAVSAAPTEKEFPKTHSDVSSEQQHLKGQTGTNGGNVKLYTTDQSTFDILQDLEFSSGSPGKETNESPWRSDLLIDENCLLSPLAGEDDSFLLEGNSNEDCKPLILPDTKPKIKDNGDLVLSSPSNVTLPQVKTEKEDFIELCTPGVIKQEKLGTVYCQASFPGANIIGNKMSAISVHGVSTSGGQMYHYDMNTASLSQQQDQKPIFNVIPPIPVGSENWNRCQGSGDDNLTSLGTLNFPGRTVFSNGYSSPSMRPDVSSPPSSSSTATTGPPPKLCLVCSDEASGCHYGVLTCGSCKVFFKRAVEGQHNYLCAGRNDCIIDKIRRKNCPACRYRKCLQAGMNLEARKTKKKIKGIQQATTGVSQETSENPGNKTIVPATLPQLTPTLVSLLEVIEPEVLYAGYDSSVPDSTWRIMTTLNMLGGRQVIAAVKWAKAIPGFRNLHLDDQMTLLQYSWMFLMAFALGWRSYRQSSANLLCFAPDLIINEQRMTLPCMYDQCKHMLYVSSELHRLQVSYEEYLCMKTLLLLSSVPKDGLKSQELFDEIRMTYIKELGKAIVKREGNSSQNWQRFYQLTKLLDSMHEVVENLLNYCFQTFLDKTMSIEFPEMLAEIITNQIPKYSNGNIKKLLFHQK
Sequence of Lysosomal acid glucosylceramidase (Homo sapiens) (P04062 whole entry, looked up): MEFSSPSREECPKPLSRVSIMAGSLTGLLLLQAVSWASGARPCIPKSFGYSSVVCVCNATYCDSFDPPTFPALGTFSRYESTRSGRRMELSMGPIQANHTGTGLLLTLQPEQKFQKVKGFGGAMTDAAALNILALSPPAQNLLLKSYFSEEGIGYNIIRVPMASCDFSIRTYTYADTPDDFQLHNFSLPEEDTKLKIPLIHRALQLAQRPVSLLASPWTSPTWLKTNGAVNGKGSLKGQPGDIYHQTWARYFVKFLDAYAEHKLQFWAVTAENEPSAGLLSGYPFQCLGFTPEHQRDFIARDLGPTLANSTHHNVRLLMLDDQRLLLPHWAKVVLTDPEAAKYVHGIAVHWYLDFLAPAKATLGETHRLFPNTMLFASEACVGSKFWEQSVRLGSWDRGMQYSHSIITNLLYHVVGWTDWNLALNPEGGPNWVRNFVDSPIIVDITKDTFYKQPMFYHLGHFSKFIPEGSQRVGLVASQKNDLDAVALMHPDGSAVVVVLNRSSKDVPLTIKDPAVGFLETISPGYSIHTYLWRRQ
Sequence of 3',5'-cyclic-AMP phosphodiesterase 4B (Homo sapiens) (Q07343 whole entry, looked up): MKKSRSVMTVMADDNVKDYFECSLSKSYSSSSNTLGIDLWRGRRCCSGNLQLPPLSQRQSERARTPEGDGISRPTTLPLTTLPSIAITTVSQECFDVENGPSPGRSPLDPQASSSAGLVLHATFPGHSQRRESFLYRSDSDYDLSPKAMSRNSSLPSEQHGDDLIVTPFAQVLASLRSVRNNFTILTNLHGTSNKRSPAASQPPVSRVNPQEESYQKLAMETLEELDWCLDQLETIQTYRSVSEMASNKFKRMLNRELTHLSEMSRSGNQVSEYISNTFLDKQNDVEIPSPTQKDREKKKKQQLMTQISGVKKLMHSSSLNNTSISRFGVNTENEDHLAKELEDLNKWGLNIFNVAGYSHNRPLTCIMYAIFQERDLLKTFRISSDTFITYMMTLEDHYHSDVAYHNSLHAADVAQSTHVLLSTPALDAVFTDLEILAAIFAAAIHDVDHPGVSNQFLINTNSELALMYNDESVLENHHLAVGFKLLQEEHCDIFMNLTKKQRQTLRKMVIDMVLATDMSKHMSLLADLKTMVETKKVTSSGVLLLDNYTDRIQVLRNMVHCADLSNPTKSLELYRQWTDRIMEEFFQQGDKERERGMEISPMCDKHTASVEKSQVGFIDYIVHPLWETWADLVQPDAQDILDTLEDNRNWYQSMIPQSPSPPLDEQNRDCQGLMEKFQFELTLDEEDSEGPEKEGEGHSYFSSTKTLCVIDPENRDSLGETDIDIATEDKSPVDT
Sequence of Cytochrome P450 3A4 (Homo sapiens) (P08684 whole entry, looked up): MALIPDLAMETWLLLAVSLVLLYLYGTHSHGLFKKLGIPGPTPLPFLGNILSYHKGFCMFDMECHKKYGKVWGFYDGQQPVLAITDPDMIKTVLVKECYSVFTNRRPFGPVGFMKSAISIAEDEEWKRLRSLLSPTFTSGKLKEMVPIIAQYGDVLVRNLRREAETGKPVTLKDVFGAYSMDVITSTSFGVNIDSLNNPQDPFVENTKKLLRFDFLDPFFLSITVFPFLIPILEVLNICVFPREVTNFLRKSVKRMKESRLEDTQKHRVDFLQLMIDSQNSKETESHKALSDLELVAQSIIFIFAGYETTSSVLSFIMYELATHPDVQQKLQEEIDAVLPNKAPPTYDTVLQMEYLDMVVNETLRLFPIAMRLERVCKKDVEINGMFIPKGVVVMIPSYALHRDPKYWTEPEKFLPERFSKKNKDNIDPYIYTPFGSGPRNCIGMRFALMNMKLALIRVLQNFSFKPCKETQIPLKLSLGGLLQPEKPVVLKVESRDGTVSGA
Sequence of Cytochrome P450 1A2 (Homo sapiens) (P05177 whole entry, looked up): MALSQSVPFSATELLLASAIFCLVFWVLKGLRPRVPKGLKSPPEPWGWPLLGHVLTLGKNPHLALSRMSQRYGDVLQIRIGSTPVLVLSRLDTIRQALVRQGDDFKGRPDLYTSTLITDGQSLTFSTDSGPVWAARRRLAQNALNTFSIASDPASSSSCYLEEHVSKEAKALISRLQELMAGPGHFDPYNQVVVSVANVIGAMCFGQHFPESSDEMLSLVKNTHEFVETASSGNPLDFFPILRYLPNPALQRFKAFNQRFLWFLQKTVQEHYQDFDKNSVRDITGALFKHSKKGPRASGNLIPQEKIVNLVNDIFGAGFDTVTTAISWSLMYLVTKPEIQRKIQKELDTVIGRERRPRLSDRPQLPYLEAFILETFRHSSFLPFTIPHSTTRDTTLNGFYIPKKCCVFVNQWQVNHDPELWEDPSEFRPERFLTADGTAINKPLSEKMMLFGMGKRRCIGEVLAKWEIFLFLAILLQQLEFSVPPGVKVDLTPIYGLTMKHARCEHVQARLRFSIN
Sequence of Cytochrome P450 2D6 (Homo sapiens) (P10635 whole entry, looked up): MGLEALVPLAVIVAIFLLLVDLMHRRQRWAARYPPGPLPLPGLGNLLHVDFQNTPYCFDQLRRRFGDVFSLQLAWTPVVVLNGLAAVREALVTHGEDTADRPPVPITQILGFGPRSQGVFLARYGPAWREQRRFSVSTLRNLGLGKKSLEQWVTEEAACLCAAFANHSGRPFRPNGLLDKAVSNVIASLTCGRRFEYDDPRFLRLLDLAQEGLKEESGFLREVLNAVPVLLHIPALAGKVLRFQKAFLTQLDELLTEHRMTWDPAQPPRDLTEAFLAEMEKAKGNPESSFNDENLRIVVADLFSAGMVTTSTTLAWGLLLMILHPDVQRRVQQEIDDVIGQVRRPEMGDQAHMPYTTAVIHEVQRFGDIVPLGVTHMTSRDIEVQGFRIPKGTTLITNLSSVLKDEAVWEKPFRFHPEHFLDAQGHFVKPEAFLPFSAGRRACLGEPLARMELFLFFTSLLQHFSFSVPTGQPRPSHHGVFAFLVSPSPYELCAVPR

On to `COc1ccc(NC(=O)N2CC3(CCN(C(C)=O)CC3)C2)cc1`, for which the Potency was > 11.4 µM (inactive) in assay [1] and > 46 µM (inactive) in assay [6]. The figures for the activity change, negative = inhibition in [2], in assay [4] and in assay [10] were 8.48% (inactive), -0.444% (inactive) and 3.83% (inactive), respectively. Further, the Potency entry in assay [3], in assay [8] and in assay [11] was “inactive” in each case. The activity, negative = inhibition in [5] is -0.267% (inactive). In assay [7], the outcome was inactive. In [9], the activation was -8.17% (inactive). The results for the max response in [10] (setting [14]) and in assay [10] (setting [15]) were 13.9% and 23.3%, respectively.

With `O=C(Nc1cccc(F)c1)N1CC[C@@]2(CCCNC2)C1`, the Potency in assay [1] was > 11.4 µM (inactive); in assay [6], > 46 µM (inactive). Moreover, the activity change, negative = inhibition in assay [2] was 2.44% (inactive); in assay [4], -0.699% (inactive); in [10], 3.99% (inactive). In addition, the Potency entry in [3], in assay [8], in [12] and in assay [11] was “inactive” in each case. In assay [5], the activity, negative = inhibition was -0.756% (inactive). In addition, the molecule was called inactive in [7]. Further, the activation in assay [9] is 0.832% (inactive). For the same molecule, the figures for the max response in [10] (setting [14]) and in assay [10] (setting [15]) were -1.25% and 6.61%, respectively.

On to `O=C(c1csnn1)N1CCC2(CC1)CCN(c1ccccc1)CC2`, for which the Potency in [1] is > 11.4 µM (inactive); in [3], 15.8 µM (active); in assay [6], > 46 µM (inactive). The activity change, negative = inhibition in assay [2] was -9.9% (inactive); in assay [4] it was 25.1% (inactive); in assay [10] it was 4.25% (inactive). Also, the activity, negative = inhibition in assay [5] is 1.19% (inactive). The outcome in assay [7] was inactive. Also, the Potency entry in assay [8] and in assay [11] was “inactive” each time. In assay [9], the activation was -15.4% (inactive). Further, the max response in [10] (setting [14]) was 1.9%; in assay [10] (setting [15]), 6.57%.

As to `N#Cc1cccc(NC(=O)N2CCC3(CC2)CCN(C(=O)c2csnn2)CC3)c1`, the Potency in assay [1] is > 11.4 µM (inactive); in assay [6], > 46 µM (inactive). Besides, the results for the activity change, negative = inhibition in assay [2], in assay [4] and in [10] were -16.5% (inactive), 11.9% (inactive) and 5.57% (inactive), respectively. Besides, the Potency entry in assay [3], in [8], in assay [12] and in assay [11] was “inactive” in each case. Also, in assay [5], the activity, negative = inhibition was -0.506% (inactive). In assay [7], the call was inactive. In addition, the activation in assay [9] is -0.636% (inactive). Also, the max response in assay [10] (setting [14]) came to 15%; in assay [10] (setting [15]), 22.3%.

On to `c1ccc(-c2cccc(N3CC[C@@]4(CCCNC4)C3)c2)cc1`, for which the results for the Potency in assay [1], in assay [3] and in [6] were > 11.4 µM (inactive), 12.6 µM (active) and > 46 µM (inactive), respectively. For the same molecule, the activity change, negative = inhibition is 1.23% (inactive) in [2], 6.24% (inactive) in [4] and 1.77% (inactive) in [10]. In addition, in assay [5], the activity, negative = inhibition was -6.03% (inactive). In addition, the Potency result in [8], in assay [12] and in [11] was “inactive” each time. Further, the max response in [10] (setting [14]) is -28.1%; in assay [10] (setting [15]) it was -22.7%.

On to `COc1ccccc1CN1CC[C@@]2(CCCN(C(C)=O)C2)C1`, for which the Potency was > 11.4 µM (inactive) in [1], > 46 µM (inactive) in assay [6] and 3.16 µM (active) in assay [13]. Also, the values for the activity change, negative = inhibition in assay [2], in assay [4] and in assay [10] were -19% (inactive), 19.3% (inactive) and 0.807% (inactive), respectively. The Potency result in assay [3], in [8] and in assay [11] was “inactive” each time. Further, in assay [5], the activity, negative = inhibition was 1.39% (inactive). Also, the call in [7] was inactive. In addition, the max response is -2.53% in assay [10] (setting [14]) and -1% in assay [10] (setting [15]).
